Test results from paper PMC5540273 (PLoS ONE, 2017).

Assays:
Details in all cases: concentration: 1 μM, replicates: in singlicate; n = 1
[1] = test system: HIPK4
[2] = test system: HPK1
[3] = test system: HUNK
[4] = test system: ICK
[5] = test system: IGF1R
[6] = test system: T1, IKK-alpha
T1 construct: gene CHUK

[7] = test system: T2, IKK-beta
T2 construct: gene IKBKB

[8] = test system: T3, IKK-epsilon
T3 construct: gene IKBKE

[9] = test system: INSRR
[10] = test system: INSR
[11] = test system: IRAK1
[12] = test system: IRAK3
[13] = test system: IRAK4
[14] = test system: ITK
[15] = test system: JAK1(JH1domain-catalytic)
[16] = test system: JAK1(JH2domain-pseudokinase)
[17] = test system: JAK2(JH1domain-catalytic)
[18] = test system: JAK3(JH1domain-catalytic)
[19] = test system: T4, JNK1
T4 construct: gene MAPK8

[20] = test system: T5, JNK2
T5 construct: gene MAPK9
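Note: KINOMEscan kinase panel screen.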

| Structure (SMILES) | %Inh [1] | %Inh [2] | %Inh [3] | %Inh [4] | %Inh [5] | %Inh [6] | %Inh [7] | %Inh [8] | %Inh [9] | %Inh [10] | %Inh [11] | %Inh [12] | %Inh [13] | %Inh [14] | %Inh [15] | %Inh [16] | %Inh [17] | %Inh [18] | %Inh [19] | %Inh [20] |
| --- | --- | --- | --- | --- | --- | --- | --- | --- | --- | --- | --- | --- | --- | --- | --- | --- | --- | --- | --- | --- |
| CCCCc1nn2ncccc2c1-c1ccnc(NC2CC2)n1 [GW684374] | 0% | 3% | 2% | 7% | 0% | 0% | 3% | 0% | 0% | 0% | 28% | 13% | 12% | 0% | 7% | 0% | 0% | 0% | 63% | 84% |
| COc1ccc(CSc2nnc(-c3ccc4ncsc4c3)o2)cc1C(F)(F)F | 0% | 0% | 1% | 0% | 0% | 0% | 0% | 0% | 1% | 0% | 0% | 0% | 9% | 0% | 25% | 0% | 0% | 0% | 0% | 0% |
| COc1ccc(-c2coc3ccc(-c4nnc(C)o4)cc23)cc1 | 8% | 0% | 0% | 0% | 12% | 0% | 0% | 0% | 0% | 14% | 0% | 0% | 9% | 0% | 15% | 0% | 3% | 0% | 0% | 0% |
| Cn1cncc1-c1cc2c(Nc3ccc(OCc4ccccc4)cc3)ncnc2cn1 [GW281179] | 0% | 25% | 8% | 5% | 4% | 0% | 6% | 4% | 0% | 2% | 30% | 1% | 17% | 12% | 14% | 0% | 4% | 0% | 13% | 1% |
| COC(=O)C(NC(=O)NC1CCN(c2ccnc(Nc3ccc(F)cc3)n2)C1)c1ccccc1 (stereo not drawn) [GSK1379712] | 8% | 51% | 0% | 9% | 5% | 0% | 0% | 32% | 0% | 2% | 31% | 6% | 0% | 0% | 17% | 5% | 0% | 0% | 1% | 0% |
| COc1cc2ncnc(Nc3cccc(Br)c3)c2cc1OC.Cl [GI230329] | 68% | 50% | 6% | 3% | 0% | 0% | 0% | 18% | 0% | 0% | 36% | 21% | 1% | 0% | 3% | 0% | 6% | 0% | 18% | 56% |
| Nc1ncnc2occ(-c3ccc4c(c3)CCN4C(=O)Cc3cc(F)ccc3F)c12 [GSK2645446] | 0% | 31% | 0% | 0% | 0% | 0% | 0% | 41% | 0% | 0% | 0% | 0% | 0% | 0% | 0% | 0% | 0% | 0% | 0% | 0% |
| NS(=O)(=O)c1cccc(N/C=C2\C(=O)Nc3ccc(S(=O)(=O)Cc4c(Cl)cccc4Cl)cc32)c1 [GSK398099] | 0% | 49% | 0% | 15% | 0% | 0% | 15% | 26% | 0% | 5% | 32% | 5% | 19% | 12% | 11% | 0% | 3% | 0% | 5% | 21% |
| Cc1ccccc1-c1cc(-c2c[nH]nc2-c2ccccn2)ccn1 [GW680061] | 0% | 32% | 27% | 0% | 2% | 46% | 38% | 0% | 0% | 28% | 28% | 2% | 4% | 12% | 4% | 0% | 12% | 0% | 38% | 30% |
| COc1ccc(Nc2nccc(N3CCC(NC(=O)c4cc5ccccc5s4)C3)n2)cc1 (stereo not drawn) [GSK1379738] | 0% | 48% | 0% | 10% | 0% | 21% | 25% | 28% | 0% | 5% | 37% | 15% | 19% | 8% | 15% | 0% | 100% | 0% | 22% | 10% |
| CS(=O)(=O)CCNCc1nc(-c2ccc3ncnc(Nc4ccc5c(cnn5Cc5ccccc5)c4)c3c2)cs1.Cl.Cl [GW569716] | 0% | 32% | 28% | 2% | 19% | 38% | 8% | 0% | 0% | 0% | 37% | 0% | 19% | 17% | 0% | 0% | 0% | 0% | 12% | 2% |
| O=C1NC(=O)C(c2ccc(Cl)cc2)=C1Nc1ccc(O)cc1 [SB-340867] | 0% | 35% | 0% | 0% | 0% | 0% | 0% | 0% | 0% | 0% | 0% | 0% | 0% | 0% | 0% | 0% | 14% | 0% | 3% | 0% |
| Cc1cccc2c(-c3ccncn3)c(-c3ccc(F)cc3)nn12 [GW515532] | 8% | 3% | 0% | 9% | 0% | 37% | 18% | 0% | 16% | 75% | 0% | 8% | 3% | 7% | 5% | 6% | 36% | 0% | 33% | 74% |
| CC(=O)c1c(C)c2cnc(Nc3ccc(N4CCNCC4)cn3)nc2n(C2CCCC2)c1=O | 8% | 0% | 0% | 0% | 0% | 0% | 0% | 15% | 0% | 0% | 0% | 0% | 0% | 0% | 0% | 11% | 0% | 0% | 11% | 0% |
| COc1ccc(Nc2nccc(-c3ccc(NC(=O)c4cc5cc(F)ccc5[nH]4)cc3)n2)cc1 [GSK1229496] | 0% | 38% | 0% | 0% | 0% | 0% | 0% | 8% | 0% | 0% | 10% | 0% | 0% | 0% | 0% | 0% | 18% | 0% | 4% | 9% |
| CSc1ccc(-c2nc3n(c2-c2ccncc2)CCC3)cc1 [SKF-105561] | 2% | 0% | 21% | 18% | 0% | 5% | 6% | 12% | 0% | 5% | 21% | 0% | 6% | 12% | 8% | 15% | 4% | 0% | 31% | 49% |
| CCn1c(-c2ccccc2)nc2cnccc21 [SB-733416] | 0% | 48% | 0% | 46% | 7% | 37% | 43% | 19% | 2% | 4% | 45% | 4% | 38% | 1% | 0% | 0% | 30% | 0% | 21% | 3% |
| CN1c2ccc(-c3ccc(C(N)=O)cc3)cc2-c2[nH]ncc2S1(=O)=O | 4% | 28% | 0% | 0% | 5% | 0% | 0% | 0% | 0% | 0% | 0% | 10% | 0% | 0% | 0% | 37% | 27% | 0% | 0% | 0% |
| Cc1ccc(NC(=O)Nc2ccccc2)cc1-c1ccc(C(=O)Nc2ccncc2)cc1 [GSK1398471] | 10% | 37% | 22% | 2% | 11% | 0% | 0% | 5% | 0% | 3% | 0% | 0% | 0% | 8% | 31% | 0% | 0% | 0% | 11% | 29% |
| COc1ccc(Nc2nccc(N3CCC(NC(=O)C(C)c4ccc(Cl)cc4)CC3)n2)cc1 (stereo not drawn) [GSK1379812] | 0% | 39% | 10% | 0% | 0% | 0% | 0% | 100% | 0% | 15% | 6% | 18% | 0% | 22% | 26% | 6% | 0% | 0% | 1% | 14% |
| Nc1cccc(-c2ccc3c(N)n[nH]c3c2)n1 [GSK2192730] | 0% | 35% | 0% | 9% | 0% | 0% | 18% | 0% | 0% | 3% | 0% | 17% | 4% | 0% | 14% | 65% | 100% | 0% | 0% | 2% |
